The list is not random: actives were taken first. Their share in the collection is about 8.8%.
KB-3-1 tox = kills parental KB-3-1 adenocarcinoma cells; KB-3-1 viability, CellTiter-Glo ATP luminescence, 72 h; Potency, µM (titrated, usually from 46.1 µM), usual class: cytotoxic; 1.4% of 400,000 active; AID 1347075; also: potency is read from the fitted curve at half-maximal effect; nearly all actives have a fitted effect of over 60% in size
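KB-3-1 cells, DMEM (no phenol red) + 10% FBS; compound by pin transfer, 72 h, 37 °C. Readout: CellTiter-Glo luminescence after 10 min. Data normalized, curve-fitted.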
HT1080 IDH1KD tx = HT-1080 IDH1 knockdown cell toxicity (counter line); HT-1080 IDH1 knockdown viability, ATP luminescence, 48 h; Potency, µM (titrated, usually from 46.1 µM), inactives show top-dose activity, negative = toxicity, actives largely listed as cytotoxic; 2% of 360,000 active; AID 686971;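 also: potency is read from the fitted curve at half-maximal effect; 0% = DMSO wells and -100% = cell-free medium wells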
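After a 2 h attachment period, IDH1KD HT-1080 cells took pin-transferred compound for 48 h at 37 °C; ATP-based luminescence after 10 min room-temperature reagent incubation reported viability.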
IL-1B inflam inh = inflammasome signaling inhibition, IL-1 beta readout; THP-1 LPS/ATP IL-1B secretion, AlphaLISA, 16 h; stronger effect = lower value; activity change, % at 57.5 µM; AID 743279; 4.7% of 360,000 active; in the data active = activity change below about -50%; inconclusive = mostly about -30% to -49%
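THP-1 cells pretreated 1 hr with compounds (up to 57.5 uM final), then stimulated with LPS (250 ng/mL final) plus ATP (1.25 mM final); secreted IL-1B measured by AlphaLISA after 16 hr, decreased signal indicating inhibition.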
HT1080-NT tox = kills 2HG-producing HT-1080-NT fibrosarcoma cells. HT-1080-NT fibrosarcoma viability, CellTiter-Glo ATP luminescence, 48 h. Potency, µM (titrated, usually from 46.1 µM), for inactives: at the highest dose activity, negative = less viability, actives largely listed as cytotoxic. 1.6% of 360,000 active. AID 686970;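 also: NT is the 2HG producing partner of a matched IDH1 knockdown line; potency is read from the fitted curve at half-maximal effect; 0% = DMSO-treated cells and -100% = media-only wells without cells; nearly all actives have a fitted effect of over 55% in size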
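Luminescent CellTiter-Glo readout after 48 hours of compound exposure at 37 degrees C defined viability of HT-1080-NT cells. Activity was normalized to DMSO wells and cell-free media wells; concentration-response curves were fitted and assigned curve classes.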
KB-V1 MDR tox = KB-V1 MDR subline cytotoxicity; KB-V1 MDR cells viability, CellTiter-Glo, 72 h; AID 1347076; Potency, µM (doses to about 46.1 µM), hits mostly cytotoxic; 3.4% of 400,000 active; also: potency is read from the fitted curve at half-maximal effect; nearly all actives have a fitted effect of over 60% in size
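Potencies derive from concentration-effect curves fitted to normalized luminescence (CellTiter-Glo) of KB-V1 cells treated for 72 h at 37 degrees C in phenol-red-free DMEM containing 10% FBS.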
* hit, by the source's call; i = inactive; ? = inconclusive; . = no result given. Unless noted, calls follow the shape of the dose curve; as a rule, active = well fitted curve in the direction sought with a large enough effect; inconclusive = small, poorly fitted or top-dose-only effect, or another doubt; inactive = no such curve, though single readings can be large; an effect the other way counts as inactive or inconclusive. Unless noted, % is scaled to controls: 0 for no effect and ±100 for the full control effect.

SMILES | KB-3-1 tox | HT1080 IDH1KD tx | IL-1B inflam inh | HT1080-NT tox | KB-V1 MDR tox
CCC(C)NS(=O)(=O)c1ccc(F)c(C(=O)Nc2c(F)cc(F)cc2Br)c1 (configuration not stated) | i | -10% | 16 | -11% | i
Cc1cccc(C(=O)N/N=C/c2ccc[nH]2)c1 | i | -2% | 0 | -3% | i
O=C1CCC(c2ccc3c(c2)CCC3)=NN1 | 1.2µM* | 0% | -10 | 0% | i
COC(=O)c1ccc(COC(=O)CNC(=O)CNC(=O)c2ccc(OC)cc2)cc1 | i | 5% | -67* | 8% | i
O=C(CN1C(=O)CCSc2ccccc21)Nc1ccc2c(c1)OCO2 | i | -26% | 12 | -2% | 18µM*
CN1CCN(Cn2cc(/C=C/C(=O)c3ccccc3)c3ccccc32)CC1 | i | 0% | -66* | 5% | ?
COC(=O)c1ccc(OCCN2CCCCCC2)cc1 | ? | 20% | 28 | 18% | i
Cc1ccc(N(C(=O)CNC(=O)c2ccco2)C(C(=O)NC2CCCCC2)c2ccncc2)cc1F (configuration not stated) | i | -3% | -8 | -2% | i
Cc1ccsc1/C=N/Nc1ncnc2nc[nH]c12 | i | -7% | 81 | -20% | i
COc1ccc2c(c1)C(C)=CC(C)(C)N2S(=O)(=O)c1ccc(NC(C)=O)cc1 | 2.1µM* | ? | 67 | ? | i
CC(C)(C)C1CCC(=NNC(=O)c2ccco2)CC1 (configuration not stated) | i | 12% | -7 | 3% | i
O=C(Nc1nccs1)c1ccc(S(=O)(=O)NCc2cccs2)cc1 | i | -13% | -76* | ? | 18µM*
CC(=O)Nc1nc(-c2ccc([N+](=O)[O-])cc2)cs1 | i | -6% | -13 | -13% | i
CCc1ccc(OCC(=O)Nc2ccc(N3CCN(S(C)(=O)=O)CC3)cc2)cc1 | i | 15% | -8 | 0% | i
COc1ccc(Cl)cc1NC(=O)CN(C)CC(=O)Nc1ccc(C)cc1Br | i | -12% | -67* | -4% | ?
Cc1cc(C(=O)Nn2c(-c3ccc(Br)cc3)nc3ccccc3c2=O)ccc1[N+](=O)[O-] | ? | ? | 25 | 33µM* | i
Cc1onc(-c2c(F)cccc2Cl)c1C(=O)Nc1cccc2nsnc12 | 18µM* | ? | ? | -30% | 18µM*
Cc1ccc(S(=O)(=O)Nc2ccc3c4c(cccc24)CC3)c(C)c1 | ? | 10µM* | 45 | 21µM* | 21µM*
CCOC(=O)[C@]12CCCC=C1N(Cc1ccccc1)C(=O)[C@H](CC(=O)N1CCN(C(=O)C3CC3)CC1)C2 | i | -14% | -17 | 6% | i
COc1ccc(S(=O)(=O)N2CC=C(C(=O)Nc3ccc(NC(C)=O)cc3)CC2)cc1 | i | 6% | 0 | -5% | i
O=C(Cc1ccccc1)NC1CCN(Cc2ccccc2)CC1 | i | 12% | 0 | 10% | i
CCOC(=O)c1cnc(SCc2ccc(C(C)(C)C)cc2)nc1N | 23µM* | -11% | -1 | -10% | ?
CC(c1ccccc1)C1CC(=O)N(c2cc(Cl)ccn2)C1=O (configuration not stated) | i | 16% | . | 14% | i
Nc1ncc(Br)cc1S(=O)(=O)NCCC(=O)N1CCN(c2ccccn2)CC1 | i | 9% | 19 | -2% | i
CN(C)S(=O)(=O)c1cccc(NC(=S)NC23CC4CC(CC(C4)C2)C3)c1 | i | -18% | -5 | ? | i
SMILES | KB-3-1 tox | HT1080 IDH1KD tx | IL-1B inflam inh | HT1080-NT tox | KB-V1 MDR tox
CCc1nnc(N/N=C/c2ccc(N3CCC(C)CC3)c([N+](=O)[O-])c2)n1N | i | 33µM* | 59 | ? | ?
OCCc1ccc(O)c(-n2nc3ccccc3n2)c1 | i | -8% | -14 | 13% | ?
CSc1nc2nccc(/C=C\c3ccccc3)n2n1 | ? | ? | -105* | ? | ?
COc1cccc(CNC(=O)CCl)c1 | i | 19% | 0 | 11% | i
CN(CC1CCN(CCc2cccc(C(F)(F)F)c2)CC1)C(=O)c1ccc(F)cc1F | i | -10% | -51* | -2% | i
O=C(CSc1ccc(S(=O)(=O)N2CCCC2)cn1)Nc1ccc([N+](=O)[O-])cc1C(F)(F)F | ? | -14% | -12 | 0% | 5.2µM*
CC(C)(C)c1nc2ccccc2c2nnc(SCC(=O)NCc3ccco3)n12 | i | 2% | 0 | 13% | 5.2µM*
CC(C)OCCCNC(=O)c1cccc2c1C(=O)c1ccc(Cl)cc1S2(=O)=O | i | 9% | -77* | 24% | i
O=C(Cc1ccccc1)N/N=C/c1ccccn1 | i | ? | -3 | -3% | i
CCN1C[C@@H]2[C@@H]3C(=O)N(Cc4ccccc4)C(=O)[C@@H]3[C@](CC)(C1=O)N2C(=O)c1ccc(F)cc1 | i | 13% | 14 | -1% | i
N#Cc1c(NC(=S)NC(=O)c2ccccc2)sc2c1CCCC2 | i | 2% | 2 | 8% | i
Clc1ccc2nc(-c3ccc4c(c3)OCO4)cn2c1 | ? | 21µM* | 25 | ? | ?
CC(C)n1cc(CN2CCCC(C(=O)Nc3cccc(-c4cc5ccccc5[nH]4)c3)C2)cn1 (configuration not stated) | ? | ? | -63* | 21µM* | ?
COc1ccc(CNC(=O)C2CCCN2C(=O)Nc2cccc(Cl)c2)cc1 (configuration not stated) | i | 1% | -9 | 0% | i
O=[N+]([O-])c1ccccc1S(=O)(=O)N1CCN(c2nc(-c3ccccc3)nc3ccccc23)CC1 | . | 23% | . | 22% | .
O=C(Nc1ccc(N2CCCC2)c(Cl)c1)c1ccc([N+](=O)[O-])o1 | ? | 5.8µM* | -109* | 5.8µM* | ?
COc1cccc(C(=O)N2CCCC(c3nc(-c4cccs4)no3)C2)c1 (configuration not stated) | i | -26% | 11 | -5% | 4.1µM*
Brc1ccc(-n2cc(-c3ccccc3)c3c(NN4CCOCC4)ncnc32)cc1 | ? | -5% | 6 | 2% | i
CCCN1CNc2c(c(=O)[nH]c(=S)n2CCc2cc(C)ccc2C)C1 | . | 14% | . | 4% | .
CCOC(=O)c1nn(-c2ccc(Br)cc2)cc1C(=O)c1cccc2ccccc12 | ? | ? | -2 | 5% | 12µM*
COc1ccc(-n2nc3c(c2NC(=O)c2ccc4c(c2)OCO4)CS(=O)(=O)C3)cc1 | ? | 0% | -1 | -5% | i
Cn1ccsc1=NC(=O)c1ccc(Cl)c([N+](=O)[O-])c1 | i | 2% | 16 | 14% | i
CN1CCN(/N=C/c2ccc(-c3ccc([N+](=O)[O-])cc3Cl)o2)CC1 | i | ? | -81* | ? | i
